Results as given in PubChem BioAssay.

system: Noggin (protein binding on small-molecule microarray); assay: small molecules binding Noggin protein – biochemical, 635/667 nm fluorescence, primary screen (AID 1095); details: 635 nm fluorescence, higher = more signal;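 note: score merges 667 nm feature fluorescence with signal to noise over triplicate slides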

| SMILES | composite z-score |
| --- | --- |
| CC1CC/C=C\[C@H]2OC34C=CCN(c5ccc6ccccc6c5)C(=O)[C@H]3N(C(CO)C(C)C)C(=O)[C@@H]4C2C(=O)O1 (stereo partly specified) | -0.0033 |
| COCCOC(=O)N1C(=O)[C@@]2(c3cc(C#CCC(C(=O)OC)C(=O)OC)ccc31)[C@H](c1ccc(OCCO)cc1)N1[C@H](c3ccccc3)[C@H](c3ccccc3)OC(=O)[C@H]1[C@@H]2C(=O)N1CCN(c2ncccn2)CC1 | 1.17 |
| CCOC(=O)[C@H]1C/C=C/C[C@H](C(=O)OCC)C(=O)O[C@H]2[C@@H](OC)O[C@H](CO)[C@@H](OC(=O)Nc3ccc(OC)cc3)[C@@H]2OC1=O | 0.713 |
| O=C1O[C@@H](c2ccccc2)[C@@H](c2ccccc2)N2[C@@H](c3ccc(O)cc3)[C@]3(C(=O)Nc4ccc(C#CC5=CCCCC5)cc43)[C@@H](C(=O)N3CCN(c4ncccn4)CC3)[C@H]12 | 1.86 |
| CCCCN1CC=CC23O[C@@H]4/C=C\CCC(C)OC(=O)C4[C@H]2C(=O)N(CCCCCCO)[C@@H]3C1=O (stereo partly specified) | -0.806 |
| CCOC(=O)C[C@H]1[C@H](OC(=O)c2ccc(-c3ccccc3)cc2)[C@@H](NC(=O)c2ccc3ccccc3n2)c2cc(OCCCO)ccc2N1C(=O)c1ccccc1 | 0.671 |
| COc1ccc(NN2C(C(O)c3ccccn3)C=CC3C(=O)N(C4CCCCC4)C(=O)C32)cc1 (stereo unspecified) | 0.05 |
| COc1cc(OC)c(C(O)C2C=CC3C(=O)N(c4ccccc4)C(=O)C3N2Nc2ccc(C#N)cc2)cc1Br (stereo unspecified) | -0.109 |
| COc1ccc([Si](C)(C)[C@H]2[C@H](CCn3cc([C@H](O)c4ccccc4)nn3)O[C@@]3(C(=O)N(Cc4ccc(N5CCOC5=O)cc4)c4ccccc43)[C@@H]2C)cc1 | -1.49 |
| CCCCC(CC)C(O)C1C=CC2C(=O)N(c3ccccc3)C(=O)C2N1Nc1ccc([N+](=O)[O-])cc1 (stereo unspecified) | 0.547 |

target: Neurogenic locus notch homolog protein 3 (Homo sapiens) (UniProt Q9UM47); assay: small molecules binding NOTCH3 protein – biochemical, 635/667 nm fluorescence, primary screen (AID 1096); details: small-molecule microarray, 635 nm fluorescence, higher = more signal
Sequence (Q9UM47 whole entry, looked up): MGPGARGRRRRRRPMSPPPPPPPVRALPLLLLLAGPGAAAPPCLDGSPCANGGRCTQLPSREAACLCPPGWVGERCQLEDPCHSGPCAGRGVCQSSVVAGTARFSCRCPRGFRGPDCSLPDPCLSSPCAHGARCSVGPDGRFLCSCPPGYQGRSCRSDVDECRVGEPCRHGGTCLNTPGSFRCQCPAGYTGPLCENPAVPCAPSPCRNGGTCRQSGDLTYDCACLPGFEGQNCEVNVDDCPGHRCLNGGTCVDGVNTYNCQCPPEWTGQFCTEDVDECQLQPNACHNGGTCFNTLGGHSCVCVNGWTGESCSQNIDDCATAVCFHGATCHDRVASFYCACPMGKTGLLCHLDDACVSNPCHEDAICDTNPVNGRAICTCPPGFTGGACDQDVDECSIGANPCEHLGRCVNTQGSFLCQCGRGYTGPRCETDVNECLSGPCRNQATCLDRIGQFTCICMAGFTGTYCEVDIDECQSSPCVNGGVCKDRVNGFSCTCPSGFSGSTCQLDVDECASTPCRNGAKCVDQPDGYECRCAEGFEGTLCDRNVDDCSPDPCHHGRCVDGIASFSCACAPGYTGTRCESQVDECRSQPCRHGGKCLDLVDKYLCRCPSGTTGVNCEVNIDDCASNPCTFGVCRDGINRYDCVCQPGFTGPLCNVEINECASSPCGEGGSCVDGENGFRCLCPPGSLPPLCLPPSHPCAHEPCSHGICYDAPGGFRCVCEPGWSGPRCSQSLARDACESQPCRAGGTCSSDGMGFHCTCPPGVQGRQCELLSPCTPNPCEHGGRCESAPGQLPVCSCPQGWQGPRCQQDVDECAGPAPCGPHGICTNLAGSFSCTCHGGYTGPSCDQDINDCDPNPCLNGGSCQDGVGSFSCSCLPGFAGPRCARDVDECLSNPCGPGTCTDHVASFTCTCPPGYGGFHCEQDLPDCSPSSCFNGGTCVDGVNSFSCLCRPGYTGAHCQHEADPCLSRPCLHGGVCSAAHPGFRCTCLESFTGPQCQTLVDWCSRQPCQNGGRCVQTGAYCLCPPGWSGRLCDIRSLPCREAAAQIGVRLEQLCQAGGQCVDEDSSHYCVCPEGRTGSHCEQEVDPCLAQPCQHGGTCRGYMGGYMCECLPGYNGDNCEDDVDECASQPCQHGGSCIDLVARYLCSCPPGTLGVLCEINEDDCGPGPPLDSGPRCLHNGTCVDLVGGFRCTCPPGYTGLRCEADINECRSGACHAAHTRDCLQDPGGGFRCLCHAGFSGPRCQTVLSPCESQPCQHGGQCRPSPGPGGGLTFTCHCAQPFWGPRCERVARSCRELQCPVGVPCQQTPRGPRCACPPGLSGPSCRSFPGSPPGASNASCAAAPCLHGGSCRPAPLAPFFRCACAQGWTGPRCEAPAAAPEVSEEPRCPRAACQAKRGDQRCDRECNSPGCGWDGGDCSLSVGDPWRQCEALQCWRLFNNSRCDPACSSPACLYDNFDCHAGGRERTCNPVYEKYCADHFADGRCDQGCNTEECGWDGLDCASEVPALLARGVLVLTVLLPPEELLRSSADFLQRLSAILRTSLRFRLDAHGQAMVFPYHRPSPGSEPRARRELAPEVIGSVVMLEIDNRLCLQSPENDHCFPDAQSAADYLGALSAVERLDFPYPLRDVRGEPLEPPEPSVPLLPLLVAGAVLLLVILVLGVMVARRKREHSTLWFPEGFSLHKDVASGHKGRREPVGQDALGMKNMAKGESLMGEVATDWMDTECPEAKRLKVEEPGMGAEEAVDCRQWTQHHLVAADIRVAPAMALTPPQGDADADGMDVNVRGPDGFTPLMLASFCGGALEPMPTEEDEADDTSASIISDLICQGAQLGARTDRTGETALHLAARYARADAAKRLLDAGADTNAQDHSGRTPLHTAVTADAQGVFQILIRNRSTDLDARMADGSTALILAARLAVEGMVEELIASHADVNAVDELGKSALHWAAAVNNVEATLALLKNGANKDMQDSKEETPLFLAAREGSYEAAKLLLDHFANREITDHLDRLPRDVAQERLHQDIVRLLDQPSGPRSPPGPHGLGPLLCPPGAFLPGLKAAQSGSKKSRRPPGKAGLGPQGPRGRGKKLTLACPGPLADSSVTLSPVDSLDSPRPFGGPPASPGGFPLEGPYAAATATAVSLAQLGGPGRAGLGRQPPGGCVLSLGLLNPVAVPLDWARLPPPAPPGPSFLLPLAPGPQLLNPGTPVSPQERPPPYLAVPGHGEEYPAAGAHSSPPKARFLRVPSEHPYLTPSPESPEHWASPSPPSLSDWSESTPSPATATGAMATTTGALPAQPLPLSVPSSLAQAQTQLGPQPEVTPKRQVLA

| SMILES | composite z-score |
| --- | --- |
| C[C@]1(C(=O)NCCN2CCOCC2)c2ccccc2C(=O)N(Cc2ccc(OC(F)(F)F)cc2)[C@H]1c1ccc(CO)cc1 | 0.164 |
| [N-]=[N+]=Nc1ccccc1[C@@H]1OC(c2ccc(OCCCO)cc2)=N[C@]1(CCS(=O)(=O)c1ccccc1)C(=O)NCCN1CCOCC1 | 0.808 |
| CC(C)CN1C(=O)[C@@]2(Cc3ccccc31)c1ccccc1C(=O)N(Cc1ccccc1C(F)(F)F)[C@H]2c1ccc(CO)cc1 | -0.527 |
| C=CC[C@]1(C(=O)N(C)C)N=C(c2ccc(OCCCO)cc2)O[C@H]1c1ccccc1N=[N+]=[N-] | 1.03 |
| COc1cc2c(cc1OC)CN(C(=O)[C@H]1[C@@H]3C(=O)O[C@@H](c4ccccc4)[C@@H](c4ccccc4)N3[C@@H](c3ccc(OCCO)cc3)[C@]13C(=O)Nc1ccc(C#CC4(O)CCCCCC4)cc13)CC2 | 1.09 |
| COCCCNC(=O)[C@@H]1c2ccccc2C(=O)N(Cc2ccccc2C(F)(F)F)[C@H]1c1ccc(CO)cc1 | -0.941 |
| C=CC[C@]12N=C(c3ccc(OCCCO)cc3)O[C@H]1c1ccccc1N(C)C2=O | 0.725 |
| CCCC[C@@H]1C[C@H]1[C@@H](NC(=O)c1cccnc1)c1ccc(-c2ccccc2)cc1 | -0.476 |
| C[C@@H]1ON(c2ccc(C(=O)OC(C)(C)C)cc2)[C@H](c2ccc(Br)cc2)[C@H]1C(=O)N1C(=O)OC[C@H]1Cc1ccccc1 | 1.08 |
| CC(C)CCC[C@@H](C)[C@H]1CC[C@@]2(C)C3=C(CC[C@]12C)[C@@]1(C)CC[C@H](OC(=O)c2ccc(Br)cc2)C(C)(C)C1CC3 (stereo partly specified) | 0.888 |
| COc1cc2c(cc1O)C(C)N(Cc1cc3c(cc1Br)OCO3)CC2 (stereo unspecified) | -0.53 |
| COc1c(C)cc(-c2cc3c(c(Cc4ccccc4)n2)[Si](C(C)C)(C(C)C)OC3)cc1C | 0.598 |
| CN(C)CCCN1C(=O)[C@@]2(c3ccc([N+](=O)[O-])cc3)CC(=O)N(CC34CC5CC(CC(C5)C3)C4)[C@@H]2c2ccc(CO)cc21 | 0.214 |
| CO[C@H]1O[C@H](CO)[C@@H](OC(=O)Nc2ccc(C(F)(F)F)cc2)[C@H](OC(=O)Nc2ccc3c(c2)OCO3)[C@H]1OC(=O)Nc1ccc2c(c1)OCO2 | 1.11 |
| NC(=O)NCC#Cc1ccc2c(c1)[C@]1(C(=O)N2)[C@H](C(=O)Nc2nc3ccccc3s2)[C@H]2C(=O)O[C@H](c3ccccc3)[C@H](c3ccccc3)N2[C@@H]1c1ccc(O)cc1 | 1.05 |
| COCCOC(=O)N1C(=O)[C@@]2(c3cc(C#CC4(O)CCCCCC4)ccc31)[C@H](C(=O)N1CCCCCCC1)[C@H]1C(=O)O[C@H](c3ccccc3)[C@H](c3ccccc3)N1[C@@H]2c1ccc(OCCO)cc1 | 1.03 |
| COC(=O)[C@@]1(Cc2ccccc2)[C@H]2c3cc(C(=O)N4CCCC4)[nH]c3C[C@H]2CN1C(=O)c1ccccc1 | -0.0434 |
| CCOC(=O)[C@H]1C/C=C/C[C@H](C(=O)OCC)C(=O)O[C@H]2[C@@H](OC)O[C@H](CO)[C@@H](OC(=O)CCc3ccccc3)[C@@H]2OC1=O | 0.01 |

| SMILES | composite z-score |
| --- | --- |
| Cc1ccc(F)cc1S(=O)(=O)N[C@@H]1CCN(Cc2ccc(OC(C)C)cc2)C1 | -0.877 |
| COCCOC(=O)N1C(=O)[C@@]2(c3cc(C#CC4=CCCCC4)ccc31)[C@H](C(=O)N1CCN(c3ncccn3)CC1)[C@H]1C(=O)O[C@H](c3ccccc3)[C@H](c3ccccc3)N1[C@@H]2c1ccc(O)cc1 | 1.09 |
| COC(=O)C1(Cc2ccccc2)C=C2C(=C(C(C)C)C(=O)C2C)CN1 (stereo unspecified) | -1.05 |
| O=C1O[C@H](c2ccccc2)[C@H](c2ccccc2)N2[C@H]1[C@@H](C(=O)O)[C@]1(C(=O)Nc3ccccc31)[C@H]2c1ccc(O)cc1 | -0.188 |
| COc1ccc(NC(=O)O[C@H]2[C@H](OC(=O)Nc3ccc4c(c3)OCO4)[C@@H](OC(=O)Nc3ccc4c(c3)OCO4)[C@@H](OC)O[C@@H]2CO)cc1 | 1.08 |
| COc1c(C)cc(-c2cc3c(c(-c4ccccc4)n2)[Si](C(C)C)(C(C)C)OC3)cc1C | -0.263 |
| C[C@@H](OCc1ccccc1)C1NC(=O)[C@@]23C(=O)N[C@@H](Cc4ccccc4)C2[C@H](C)[C@@]2(C)O[C@H]2C3/C=C/C/C=C\CNC(=O)CNC1=O (stereo partly specified) | -0.0955 |
| COc1ccc([Si](C)(C)[C@@H]2[C@@H](CC(=O)N3CCC[C@H]3CO)O[C@]3(C(=O)N(Cc4ccc(N5C(=O)c6cccc7cccc5c67)cc4)c4ccccc43)[C@H]2C)cc1 | 1.08 |
| CC1CC/C=C\[C@H]2OC34C=CCN(c5ccc6ccccc6c5)C(=O)[C@H]3N(C(CO)C(C)C)C(=O)[C@@H]4C2C(=O)O1 (stereo partly specified) | 0.135 |
| COCCOC(=O)N1C(=O)[C@@]2(c3cc(C#CCC(C(=O)OC)C(=O)OC)ccc31)[C@H](c1ccc(OCCO)cc1)N1[C@H](c3ccccc3)[C@H](c3ccccc3)OC(=O)[C@H]1[C@@H]2C(=O)N1CCN(c2ncccn2)CC1 | 1.07 |
| CCOC(=O)[C@H]1C/C=C/C[C@H](C(=O)OCC)C(=O)O[C@H]2[C@@H](OC)O[C@H](CO)[C@@H](OC(=O)Nc3ccc(OC)cc3)[C@@H]2OC1=O | 1.09 |
| O=C1O[C@@H](c2ccccc2)[C@@H](c2ccccc2)N2[C@@H](c3ccc(O)cc3)[C@]3(C(=O)Nc4ccc(C#CC5=CCCCC5)cc43)[C@@H](C(=O)N3CCN(c4ncccn4)CC3)[C@H]12 | 1.15 |
| CCCCN1CC=CC23O[C@@H]4/C=C\CCC(C)OC(=O)C4[C@H]2C(=O)N(CCCCCCO)[C@@H]3C1=O (stereo partly specified) | -0.407 |
| CCOC(=O)C[C@H]1[C@H](OC(=O)c2ccc(-c3ccccc3)cc2)[C@@H](NC(=O)c2ccc3ccccc3n2)c2cc(OCCCO)ccc2N1C(=O)c1ccccc1 | 1.05 |
| COc1ccc(NN2C(C(O)c3ccccn3)C=CC3C(=O)N(C4CCCCC4)C(=O)C32)cc1 (stereo unspecified) | 1.05 |
| COc1cc(OC)c(C(O)C2C=CC3C(=O)N(c4ccccc4)C(=O)C3N2Nc2ccc(C#N)cc2)cc1Br (stereo unspecified) | 1.15 |
| COc1ccc([Si](C)(C)[C@H]2[C@H](CCn3cc([C@H](O)c4ccccc4)nn3)O[C@@]3(C(=O)N(Cc4ccc(N5CCOC5=O)cc4)c4ccccc43)[C@@H]2C)cc1 | -0.865 |
| CCCCC(CC)C(O)C1C=CC2C(=O)N(c3ccccc3)C(=O)C2N1Nc1ccc([N+](=O)[O-])cc1 (stereo unspecified) | 1.03 |
